Assay results published in PubChem BioAssay AID1721 (National Center for Advancing Translational Sciences (NCATS), 2009).
Screen size: about 290,000 compounds; about 1,100 (0.38%) were called active. Where a call stands in place of a potency, no number is given. The call rests on the fitted dose curve; in most records, active means well fitted inhibition curve with a large enough effect; inconclusive means small, poorly fitted or top-dose-only effect, or another doubt; inactive means no such curve, though single readings can be large or run the other way. The sample as a whole holds a higher share of actives than the screen did.

Molecular target: Pyruvate kinase (Leishmania mexicana) (UniProt Q27686)
Experiment: qHTS Assay for Inhibitors of Leishmania Mexicana Pyruvate Kinase (LmPK)
Conditions: purified LmPK, Kinase-Glo ATP luminescence, 1 h; series mostly up to 57.5 µM
Text: NIH Chemical Genomics Center [NCGC] Malcolm Walkinshaw, Hugh Morgan, Linda Gilmore University of Edinburgh, UK MLPCN Grant: 1 R03 MH085697-01 NCGC Assay Overview: Pyruvate kinase (L. Mexicana) (LmPK) enzyme was supplied as a highly purified (>95% pure) sulphate-free preparation from University of Edinburgh, UK and assayed for its ability to generate ATP from ADP using phosphoenolpyruvate (PEP) as a substrate. ATP generation was detected in a coupled reaction by luciferase-mediated luminescence, an ATP-dependent process. […] The enzyme was assayed at an intermediate level of activity to screen for both inhibitors and activators.
NCGC Assay Protocol Summary: Three uL of enzyme mix (kept on ice) in assay buffer (50 mM Imidazole pH7.2, 50 mM KCl, 7 mM MgCl2, 0.01% Tween 20, 0.05% BSA) containing PEP (0.5 mM final concentration) and LmPK (0.1 nM final concentration) was dispensed into white solid bottom 1,536 well microtiter plates. 23 nL of compound were delivered by a pin tool and 1 uL of ADP mix in assay buffer (r.t; 0.1 mM final ADP concentration) was added. Plates were incubated at room temperature for 1 hour. Two uL of detection mix (Kinase-Glo, Promega; at 4 degree Celsius protected from light) was added and luminescence read by a ViewLux (Perkin Elmer) at 1 second exposure/plate. Data were normalized to the uninhibited and AC100 inhibition (no enzyme). To monitor activation, the first column contained a five-fold concentration of LmPK (0.5 nM).
Potency means the concentration at half of the fitted maximal effect.

Pyruvate kinase (Leishmania mexicana), sequence (Q27686 whole entry, looked up): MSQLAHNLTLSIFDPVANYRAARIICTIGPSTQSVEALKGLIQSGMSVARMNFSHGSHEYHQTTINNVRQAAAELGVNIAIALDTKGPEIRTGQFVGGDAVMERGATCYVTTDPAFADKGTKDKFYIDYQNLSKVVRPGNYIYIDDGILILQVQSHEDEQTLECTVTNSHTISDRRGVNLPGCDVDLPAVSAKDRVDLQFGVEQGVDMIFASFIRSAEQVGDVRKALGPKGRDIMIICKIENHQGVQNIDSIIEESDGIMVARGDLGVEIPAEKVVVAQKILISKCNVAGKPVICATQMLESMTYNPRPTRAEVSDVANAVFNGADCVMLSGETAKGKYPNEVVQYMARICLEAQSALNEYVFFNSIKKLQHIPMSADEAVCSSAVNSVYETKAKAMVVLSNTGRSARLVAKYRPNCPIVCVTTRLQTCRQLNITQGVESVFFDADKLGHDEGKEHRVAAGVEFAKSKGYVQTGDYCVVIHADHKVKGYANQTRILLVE

SMILES	Potency	activity change, negative = inhibition
COc1ccccc1OCc1nc2ccccc2s1	15.8 µM (active)	
COc1cccc(C(=O)Nc2ccc(N3CCCC3)cc2)c1	14.1 µM (active)	
COc1ccc(C(=O)C[n+]2ccc(C)cc2)cc1	inactive	
N/C(=N\OC(=O)c1ccc([N+](=O)[O-])cc1)c1ccccn1	5.01 µM (active)	
c1ccc(-c2noc(-c3cccs3)n2)nc1	11.2 µM (active)	
O=C1CSC(c2ccccc2)N1c1nc(-c2ccc(Cl)cc2Cl)cs1 (centres undefined)	inactive	
CCOC(=O)c1c(S(=O)(=O)Nc2cccc(Cl)c2)c(C)n(C)c1C	inactive	
O=C(c1ccc(F)cc1)n1cc(C(=S)N2CCOCC2)c2ccccc21	inactive	
Cc1occc1C(=O)Nc1nnc(-c2ccncc2)s1	inactive	
C=CCN1c2ccccc2[C@]23C[C@@H](C(=O)OC)N(S(=O)(=O)c4ccc([N+](=O)[O-])cc4)C2=NC(C(=O)OC)=C(C(=O)OC)[C@H]13		-3.12% [at 11.5 µM] (inactive)
CSCCC(NS(=O)(=O)c1ccccc1F)C(=O)N1CC=C(c2ccccc2)CC1 (centres undefined)	inactive	
CC1(C(=O)NNC(=S)NCC2CCCO2)CC1(Cl)Cl (centres undefined)	inactive	
COc1cc(CO)ccc1OCC(=O)Nc1cccc2ccccc12	inactive	
N/C(=N\OC(=O)Cc1ccc([N+](=O)[O-])cc1)c1ccccn1	inactive	
Cc1cc(CN(C)C(=O)c2cc(COc3ccc(C)c(C)c3)on2)n[nH]1	inactive	
COc1cccc(C(=O)NNC(=O)c2cccc(F)c2)c1	inactive	
CCCCNC(=O)N(O)C1N(/N=C/c2ccccc2O)C(=S)SC1(C)C (centres undefined)	inactive	
Cc1cccc(NC(=O)c2cc(S(=O)(=O)N3CCC4(CC3)OCCO4)ccc2F)c1	inactive	
CC(=O)Nc1ccc(NS(=O)(=O)c2ccc3c(c2)NC(=O)CC(=O)N3)cc1	inactive	
COC(=O)c1ccc(C23CC4(C2)[C@H](CN(Cc2cccnc2)[C@@H]4c2ccccc2)C3c2ccc(Cl)nc2)cc1 (some centres undefined)	inactive	
COC(=O)C1=C(C(=O)OC)[C@@H]2N(C)c3ccccc3[C@@]23C[C@@H](C(=O)OC)N(S(=O)(=O)c2ccc(Br)cc2)C3=N1		-0.27% [at 11.5 µM] (inactive)
CCn1c(CSCc2c(Cl)cccc2Cl)n[nH]c1=S	15.8 µM (active)	
COc1ccc(-c2cn3cccnc3n2)cc1	inactive	
Cc1occc1C(=O)Nc1cccc(Cn2cccn2)c1	inactive	
CC(=O)Oc1ccccc1C(=O)Nc1ncc([N+](=O)[O-])s1	12.6 µM (active)	
COC(=O)C(C(=O)OC)C1c2ccccc2C=C(C2CC2)N1C(=O)OC (centres undefined)		-6.03% [at 11.5 µM] (inactive)

SMILES	Potency	activity change, negative = inhibition
O=C(Cn1c(=S)nc2ccccn21)N1CCc2ccccc2C1	inactive	
CSc1cccc(NC(=S)N(C(C)C)C(C)c2ccccn2)c1 (centres undefined)	inactive	
Oc1ccc2ccccc2c1N=Nc1nccs1	inactive	
S=c1[nH]nc(-c2cc(-c3ccsc3)n[nH]2)n1-c1ccccc1	10 µM (active)	
COCCn1cnc2c1c(=O)n(Cc1ccc(Br)cc1)c(=O)n2Cc1ccccc1	inactive	
O=c1[nH]c2ccccc2n2c(-c3ccccc3)nnc12	3.16 µM (active)	
CC1(C(=O)O)CCC(C(=O)Nc2ccc(Cl)c(Cl)c2)C1(C)C (centres undefined)	inactive	
CCOc1cccc(/C=N/N2C(=O)CSC2=S)c1O	inactive	
CCOC(=O)C(C)n1cnc2c(nnn2-c2ccc(F)cc2)c1=O (centres undefined)	inactive	
O=C(NC1CCN(C(=S)Nc2ccc(Cl)cc2)CC1)C1CCCCC1	inactive	
COc1ccccc1Cc1nc(-c2ccc(C)cc2)no1	inactive	
CN1CCN(c2ccc(NC(=O)c3ccccc3)cc2)CC1	inactive	
N/C(=N\OC(=O)c1cc(-c2ccccc2)nc2ccccc12)c1ccncc1	inactive	
O=C(CN1CCCCCC1)Nc1ccc(Br)cc1[N+](=O)[O-]	inactive	
O=C(Nc1cccc([N+](=O)[O-])c1)c1ccc2c(c1)OCO2	inactive	
COc1cccc(-c2nc3cc(C)ccc3o2)c1	14.1 µM (active)	
COc1ccccc1CN1CCNC(=O)C1CC(=O)N(C)CC1CCOCC1 (centres undefined)	inactive	
COc1cc2c(C(=O)N(C)c3cc(Cl)ccc3OC)cn(C)c(=O)c2cc1OC	inactive	
O=C(COc1ccc(S(=O)(=O)Nc2cccc(C(F)(F)F)c2)cc1)N1CCOCC1	inactive	
COc1ccc(Cc2nc(-c3ccccn3)no2)cc1OC	inactive	
S=c1[nH]ccn1-c1ccc(Cl)cc1	25.1 µM (active)	
COc1cccc(NC(=O)[C@H](Cc2c[nH]c3ccccc23)NC(=O)[C@@H]2Cc3ccccc3CN2)c1	inactive	
COC(=O)C1=C(C(=O)OC)[C@@H]2Nc3ccccc3[C@@]23C[C@@H](C(=O)OC)N(S(=O)(=O)c2ccc([N+](=O)[O-])cc2)C3=N1		-0.378% [at 11.5 µM] (inactive)
Cc1nc2cc3c(cc2s1)OCO3	inactive	
O=C(CN1C(=O)c2ccccc2C1=O)NCc1ccc(C(=O)O)cc1	inactive	
CC(=O)NC1=NN(C(C)=O)C(C)(c2ccc(Cl)s2)S1 (centres undefined)	inactive	

SMILES	Potency	activity change, negative = inhibition
Cn1cc([N+](=O)[O-])c(C(=O)Nc2cnn(Cc3ccc(F)cc3)c2)n1	inactive	
O=C(NCc1cccnc1)c1cccc(-c2cc3ccccc3oc2=O)c1	inactive	
C[C@H](NC(=O)C1CCN(S(=O)(=O)c2ccccc2)CC1)C(=O)NCc1ccccc1	inactive	
Cc1cccc(N2CCN(S(=O)(=O)c3ccc4[nH]c(=O)c(=O)[nH]c4c3)CC2C)c1 (centres undefined)	inactive	
O=C(O)CCN=C1CCc2ccccc2N1	inactive	
Cc1cccc(NC(=O)C2CCCN(C(=O)Nc3ccc(F)cc3)C2)c1C (centres undefined)	inactive	
c1ccc2[nH]c(-c3nc4ccccc4[nH]3)nc2c1	8.91 µM (active)	
COc1ccccc1-n1c(-c2cc(-c3ccco3)[nH]n2)n[nH]c1=S	3.55 µM (active)	
N=c1oc2ccccc2cc1C(=O)N/N=C/c1ccccc1	8.91 µM (active)	
COc1ccc(-c2nc(-c3ccccc3)no2)c(OC)c1	14.1 µM (active)	
N#C/C(=C\C1=C(N2CCOCC2)C(=C\c2ccccc2)/CC1)C(=O)Nc1ccccc1F	inactive	
CN(C)N1C(N)=C(C#N)C(c2ccc(Br)cc2)C2=C1CCCC2=O (centres undefined)	inactive	
Cc1ccc(NS(=O)(=O)c2c(C)[nH]c(C)c2C(=O)N2CCCCC2)c(C)c1	inactive	
O=C1CSC(=S)N1/N=C/c1ccc(O)c([N+](=O)[O-])c1	25.1 µM (active)	
COc1ccc(-n2c(-c3ccc(OC)c(OC)c3)n[nH]c2=S)cc1	20 µM (active)	
COc1cccc(C(=O)Nc2ccc(N3CCN(C(=O)c4ccco4)CC3)cc2)c1	inactive	
CC(C)[C@H](NC(=O)N1CCn2c1nc1ccccc12)C(=O)NCc1ccc2c(c1)OCO2	inactive	
Cc1nc(NC(=O)c2ccc3c(c2)OCCO3)ccc1Br	inactive	
COc1ccc(C(=O)C[n+]2ccc(N)c(C)c2C)cc1	7.94 µM (active)	
O=C(NCc1ccccc1)C1CCN(C(=O)Cc2ccccc2)CC1	inactive	
COc1ccc(Br)cc1C(=O)NC(=S)Nc1cc(-c2nc3ccccc3[nH]2)ccc1C	inactive	
Cc1ccc(O)c(/C=N/NC(=O)COc2ccc3c(C)cc(=O)oc3c2)c1	inactive	
Cc1ccc(-c2nc3ccccc3[nH]2)cc1NC(=O)c1sc2ccccc2c1Cl	inactive	
COc1ccc(C2=NOC3(CC(=O)N(c4ccc(C)cc4)C3=O)C2)cc1 (centres undefined)	inactive	
Cc1cc(C(=O)N/N=C/c2ccc(O)c([N+](=O)[O-])c2)c(C)n1-c1ccc(F)cc1	inactive	
CC(=O)C1=C(C)NC(=O)NC1c1ccc2c(c1)OCO2 (centres undefined)	inactive	

SMILES	Potency	activity change, negative = inhibition
CC(=O)Nc1ccc(NC(=O)c2ccc3c(c2)C(=O)N(c2ccccc2C)C3=O)cc1	inactive	
O=C(NCCCNC(=O)c1ccccc1Cl)c1cnccn1	inactive	
C(=N\N1CCN(c2ccccn2)CC1)/C1=C(N2CCOCC2)C(=C/c2ccccc2)/CC1	inactive	
O=S(=O)(c1ccc(F)cc1)N1CCN=C1SCc1cccc(F)c1	inactive	
Cc1ccc(C(=O)O/N=C(\N)c2ccccn2)cc1Cl	inactive	
CCCn1c(C(C)Nc2nc(-c3ccc(C)cc3)cs2)nc2cc(Cl)c(N3CCCCC3)cc21 (centres undefined)	inactive	
CC(=O)Oc1cccc(C(=O)Nc2ccccc2NC(=O)c2cccc(OC(C)=O)c2)c1	inactive	
O=C(Nc1cccc(S(=O)(=O)Nc2ccc(Cl)cc2)c1)c1ccc2c(c1)OCCO2	inactive	
O=C1Nc2ccc(Br)cc2/C1=N/N=C/C1=C(N2CCOCC2)C(=C\c2ccccc2)/CC1	14.1 µM (active)	
CCOc1ccc(N(CC(=O)Nc2cccc(OC)c2)S(C)(=O)=O)cc1	inactive	
COc1cccc(CCNC(=O)c2cccc(NC(=O)C3=C(C)OCCS3)c2)c1	inactive	
COC(=O)C(C)n1cnc2c(nnn2-c2ccc(F)cc2)c1=O (centres undefined)	inactive	
CC1CC(C)CN(c2ccc(S(=O)(=O)N3CCOCC3)cc2)C1 (centres undefined)	inactive	
COc1ccc(C2=Nc3cc(C)ccc3OC2)cc1	11.2 µM (active)	
COc1cc(C(=O)N/C(=C\c2cn(C)c3ccccc23)C(=O)N2CCOCC2)cc(OC)c1OC	inactive	
Cc1ccnc(NC(=O)c2ccoc2C)c1	11.2 µM (active)	
Clc1ccc(-c2ncc3ccccn23)c(Cl)c1	inactive	
COc1ccc2oc(-c3cccc(NC(=O)CSc4ccc(Cl)cc4)c3)nc2c1	inactive	
O=C(Nc1cccc(-c2nc3ccccc3[nH]2)c1)c1ccc(C(=O)Nc2cccc(-c3nc4ccccc4[nH]3)c2)cc1	inactive	
CC(=O)Nc1ccc(NC(=O)CN2C(=O)COc3ccc(S(=O)(=O)N4CCCCC4)cc32)cc1	inactive	
COc1ccc(-c2nc3cc([N+](=O)[O-])ccc3o2)cc1OC	inactive	
COc1ccc(OCCC(=O)c2ccc(OC)cc2)cc1	inactive	
O=C(/C=C/NCc1ccc(F)cc1)c1ccccc1	inactive	
COc1cnc(-c2ccccn2)nc1Oc1ccc(C(C)(C)C)cc1	inactive	
COc1ccc(Sc2nc(-c3ccccc3)ncc2OC)cc1	inactive	
CCCCCC(=O)NC(=S)NNC(=O)c1ccc([N+](=O)[O-])cc1	31.6 µM (active)	
